Measured values from PubChem BioAssay AID1626 (SRMLSC, 2009).
About 2,000 (0.91%) of roughly 220,000 compounds were called active. Another 2% or so got no clear call; they are omitted. A selection follows. Measured potencies and affinities stand elsewhere. Unmarked numbers belong to inactive results. Cut-off read from the data, not from the text of the source: inconclusive = inhibition above about 80% without an active follow-up result; inactive = below that; test concentration not stated here.

Experiment: M. tuberculosis H37Rv growth inhibitors, H37Rv strain (AID 1626);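 note: bacteria incubated seven days before Alamar blue readout; 0% = bacteria only wells and 100% = bacteria with antibiotic wells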
Conditions: active compounds read high, concentration not given here

| Structure (SMILES) | inhibition [%] |
| --- | --- |
| Cc1ccc(C)n1-c1c(C(=O)NN)cnn1-c1ccccc1 | -0.22 |
| C=CCn1c(-c2cccnc2)n[nH]c1=S | 4.66 |
| O=C1CCC/C(=N\NC(=O)COc2ccc(Cl)cc2)C1 | -2.69 |
| O=C(Cn1cnc2ccccc2c1=O)Nc1ccccc1N1CCOCC1 | 2.06 |
| CN1CCN(c2ccccc2NC(=O)c2cc(Br)ccc2Cl)CC1 | 12.3 |
| COC(=O)C(Cc1ccccc1)NC(=S)NC(=O)c1ccccc1 (stereo unspecified) | 3.22 |
| CCOC(=O)c1c(C)[nH]c(C)c1C(=O)CSc1nnc(-c2cc(OC)c(OC)c(OC)c2)o1 | -2.95 |
| COc1cc(-c2nnc(SCC(=O)N3CCCC3)o2)cc(OC)c1OC | -3.99 |
| COc1ccc(N2CCC(CNC(=O)Nc3cccc(OC)c3)C2)cc1 (stereo unspecified) | 8.56 |
| CCOCC(=O)Nc1ccc([N+](=O)[O-])cc1C | 4.52 |
| COc1ccc(NC(=S)N2C3CCC2CC(NC(=O)NC24CC5CC(CC(C5)C2)C4)C3)c(OC)c1 (stereo unspecified) | 40.3 |
| COc1ccc(CC2(CO)CCN(Cc3cc4ccccc4o3)CC2)cc1 | 5.84 |
| CC(Sc1ccccc1)C(=O)NN=C1CCCC1 (stereo unspecified) | -0.55 |
| CC1CCc2nc(NC(=O)CN3CCN(Cc4ccc5c(c4)OCO5)CC3)sc2C1 (stereo unspecified) | 64.4 |
| COc1ccc(N2CCN(CC(=O)Nc3nnc(-c4ccccc4)s3)CC2)cc1 | 73.3 |
| CC1CCc2nc(NC(=O)CN3CCOCC3)sc2C1 (stereo unspecified) | 23.3 |
| CC1CCc2nc(NC(=O)CN3CCN(c4ccc(F)cc4)CC3)sc2C1 (stereo unspecified) | 18.4 |
| O=C(O)c1ccccc1NC(=S)NC(=O)c1sc2ccccc2c1Cl | -3.63 |
| CCOC(=O)C(C)Sc1nc(=O)n2ccccc2n1 (stereo unspecified) | -0.38 |
| Clc1cccc(Cl)c1CSc1nnc(CN2CCOCC2)n1-c1ccccc1 | -7.41 |
| O=C(O)CCC(=O)Nc1ccc(Br)cc1C(=O)c1ccc(Cl)cc1 | -5.88 |
| COc1ccccc1COCC(O)CN(Cc1ccco1)Cc1ccccc1O (stereo unspecified) | 11.4 |
| COc1ccc(/C=C/C(=O)C(C)(C)C)cc1OC | 7.04 |
| COc1ccc(/C=C/C(=O)O)cc1OC | -4.92 |
| CCOC(=O)c1cc(-c2ccccc2)sc1NC(=O)C(C)OC(=O)c1ccncc1 (stereo unspecified) | 0.66 |
| C=CCSc1nc(C)cc(C(=O)OCC)c1C#N | -3.16 |

| Structure (SMILES) | inhibition [%] |
| --- | --- |
| COc1ccccc1C(=O)O/N=C(\c1ccccc1)c1ccncc1 | 3.28 |
| CCOc1cccc(/C=C/C(=O)O)c1 | 4.51 |
| CCOC(=O)N/N=C/C=C/c1ccccc1 | -6.43 |
| Oc1csc(Cc2nc(-c3ccc(Br)cc3)cs2)n1 | 38.3 |
| CCNCCNC(=O)c1c(O)c2cccc3c2n(c1=O)CCC3 | 1.67 |
| CNC(=O)c1c(O)c2cccc3c2n(c1=O)CC3 | -2 |
| CCCCNC(=O)c1c(O)c2cccc3c2n(c1=O)CCC3 | 3.46 |
| Cc1cccc(NC(=O)c2c(O)c3cccc4c3n(c2=O)CCC4)n1 | -9.1 |
| O=C(Nc1ccccn1)c1c(O)c2cccc3c2n(c1=O)CCC3 | -3.22 |
| O=C(NCc1cccnc1)c1c(O)c2cccc3c2n(c1=O)CCC3 | -3.06 |
| COc1ccc(-n2cnnc2SCC(=O)Nc2cccnc2Cl)cc1 | 2.1 |
| O=C(Nc1nccs1)c1ccc(Cl)c(S(=O)(=O)N2CCOCC2)c1 | -20.2 |
| CC1C(c2ccccc2)=NNc2nc3c(c(=O)n(C)c(=O)n3C)n21 (stereo unspecified) | -9.85 |
| Cc1cccc2c1CC(C)(C)N=C2C1=C(O)CC(C)(C)CC1=O | 2.19 |
| CC(=O)Nc1ccc(NC(=O)CCc2nc3ccccc3c(=O)[nH]2)cc1 | 2.86 |
| CCCCn1c(O)c(C(CC)=NCc2ccc3c(c2)OCO3)c(=O)[nH]c1=O | -0.92 |
| O=c1[nH]c(=O)n(CCc2ccccc2)c(O)c1C=NCc1ccc2c(c1)OCO2 | -3.13 |
| COc1cc(/C=C/C(=O)CC(=O)/C=C/c2ccc(O)c(OC)c2)ccc1O | 7.76 |
| COc1ccc(/C=C/C(=O)c2c(O)n(CCC3=CCCCC3)c(=O)[nH]c2=O)cc1OC | 36.6 |
| Cc1cc(C)c(C(=O)/C=C/c2ccc3c(c2)OCO3)c(=O)[nH]1 | -2.72 |
| CCCCn1c(O)c(C(C)=NCc2ccc3c(c2)OCO3)c(=O)[nH]c1=O | 10.3 |
| Cn1c(N)c(C(=O)/C=C/c2ccccc2)c(=O)[nH]c1=O | -9.59 |
| O=C(/C=C/c1c[nH]c2ccccc12)c1c(O)n(CCc2ccccc2)c(=O)[nH]c1=O | 22.5 |
| COc1ccc(CN(C)CC(=O)Nc2sc3c(c2C#N)CCC3)cc1OC | 3.36 |
| Cc1ccc(/C=N/NC(=O)CCCOc2ccc(Cl)cc2Cl)cc1[N+](=O)[O-] | -5.05 |
